Screening results from PubChem BioAssay.
An excerpt weighted towards active compounds, which were near 8% of everything screened.
MARV entry inh – inhibitors of Marburg virus binding or entry into cells; Marburg virus pseudotype entry/binding inhibition, cell-based; Potency, µM (series often up to 49.2 µM), actives largely listed as inhibitors; 6.5% of 18,000 active
LASV entry inh – Lassa virus entry inhibition. Lassa virus pseudotyped entry inhibition, cell-based qHTS. Potency, µM (highest dose often 49.2 µM), most hits filed as inhibitors. 4.1% of 18,000 active. AID 720533
Large screens that a line does not name were inactive; ! = repeats disagree. The call rests on the fitted dose curve; tested in HEK293 cells.

COc1ccccc1C1(O)CCN(CCCn2c3ccccc3c3ccccc32)CC1	MARV entry inh 4µM, LASV entry inh inconclusive
CCCCC1=CC2=C(c3ccco3)C(=O)C(C)(OC(=O)c3cccs3)C(=O)C2=CO1 (configuration not stated)	none
COc1ccc(-c2ccc(-c3cc(=O)oc4cc(OC)c(OC)c(OC)c34)cc2)cc1OC	LASV entry inh 18µM
COC(=O)c1ccc(C(=O)NCC2Cc3cc(F)cc(-c4cncnc4)c3O2)cc1 (configuration not stated)	none
CN1C2CCC1CC(OC(c1ccccc1)c1ccc(Cl)cc1)C2 (configuration not stated)	MARV entry inh 3.98µM, LASV entry inh 11.2µM
CCCC=Cc1ccc(CN2C(C)C(=O)N(Cc3cn(Cc4ccco4)nn3)CCS2(=O)=O)cc1 (configuration not stated)	MARV entry inh inconclusive
O=C(O)c1cc(O)c2c(c1)[O][Bi][O]2	none
C=C1C/C(=C/C)C(=O)O[C@@H]2CCN3CC=C(COC(=O)[C@]1(C)O)[C@@H]23	LASV entry inh inconclusive
OC[C@@H]1O[C@@H](n2cnc3c(N[C@H]4CCC[C@@H]4O)ncnc32)[C@H](O)[C@H]1O	none
CNC(=O)c1cccc(C#Cc2cncnc2Nc2ccc(OCc3cccc(F)c3)c(Cl)c2)c1	MARV entry inh 2.5µM (no result: LASV entry inh)
CCOC(=O)C1CSCCS(=O)(=O)N1Cc1ccc(F)cc1F (configuration not stated)	none (no result: LASV entry inh)
CC(C(=O)OC1CC2CCC(C1)N2C)c1ccc(Br)cc1 (configuration not stated)	MARV entry inh 28.2µM
CC(=O)c1ccc(-c2cc(F)cc3c2OC(CNC(=O)C(C)N2CCOCC2)C3)s1 (configuration not stated)	none
NC(=O)N/N=C\c1ccc([N+](=O)[O-])o1	none
O=C(NCc1ccon1)c1ccc(-c2csc3ccccc23)nc1N1CCC(N2CCCC(CO)C2)CC1 (configuration not stated)	none
CC(=O)OC1C[C@@]2(C)C(c3ccoc3)C[C@H]3O[C@@]32[C@@]2(C)C(=O)C(O)=C3C(C)(C)C(=O)C=C[C@]3(C)C12 (some centres not stated)	MARV entry inh 2.5µM, LASV entry inh inconclusive
CCCC[C@@H](C=O)NC(=O)[C@H](CC(C)C)NC(=O)OCc1ccccc1	MARV entry inh inconclusive, LASV entry inh 20µM
COc1ccccc1C1CN(CCNC(=O)c2cscn2)Cc2ccccc2O1 (configuration not stated)	none
CO[C@H]1[C@H](NC(=O)c2ccsc2)c2ccccc2C12CCN(Cc1cnn(C)c1C)CC2	none
Oc1cccc(-c2c3nc(c(-c4cccc(O)c4)c4ccc([nH]4)c(-c4cccc(O)c4)c4nc(c(-c5cccc(O)c5)c5ccc2[nH]5)CC4)C=C3)c1	MARV entry inh inconclusive, LASV entry inh 25µM
COc1ccc(C(=O)NCCN2Cc3cc(C)ccc3OC(C)C2)c(OC)n1 (configuration not stated)	MARV entry inh 2µM
CCOC(=O)[C@]12C[C@]3(C)CCN(C(=O)N[C@@H]1c1ccccc1)[C@@H]32	none
c1ccc([C@H]2CNCc3ccccc32)cc1	none
CC(C)OC(=O)[C@H](C)NC(=O)N1CCc2nc(COc3ccccc3)c3c(c2C1)CO[C@@H](C)C3	none
COc1cc(C(=O)OCCCN2CCCN(CCCOC(=O)c3cc(OC)c(OC)c(OC)c3)CC2)cc(OC)c1OC	MARV entry inh 7.1µM, LASV entry inh inconclusive
C=CC[C@@H]1C=C[C@H](ON=C[C@@H](N[S+](=O)([O-])c2ccc(C)cc2)[C@H](C)C=CCC(=O)OC)[C@H](CO)O1	none
COC(=O)C1=C(C)N(Cc2ccccc2)C(=NCC2CC2)NC1c1cccc(C(F)(F)F)c1 (configuration not stated)	none
CC1=C[C@@H]2c3cccc4[nH]cc(c34)C[C@H]2N(C)C1	none
CC1(C)CC2C1CC[C@]1(C)CCC3C(C(=O)O)CC(=O)O[C@]32C1 (some centres not stated)	LASV entry inh inconclusive
CCCCCN=c1ccn(Cc2ccccc2)c2ccccc12	MARV entry inh 14.1µM, LASV entry inh 20µM
COC1(CS(=O)c2ccccc2)CCN(CCc2c[nH]c3ccc(F)cc23)CC1 (configuration not stated)	MARV entry inh 16µM
Cc1cc(C)c2c(CN(C)Cc3ccccc3)cc(=O)oc2c1	MARV entry inh 2.23µM, LASV entry inh inconclusive
COc1ccc2c(c1OC)C(=O)O[C@H]2[C@H]1c2cc3c(cc2CCN1C)OCO3	MARV entry inh inconclusive
NC(N)=NCC1COc2ccccc2O1 (configuration not stated)	none
C=CCNP1(=O)O[C@H](C=C)C[C@H](C=C)O1 (some centres not stated)	none
CC[C@@]1([C@@H]2O[C@@H]([C@H]3O[C@@](O)(CO)[C@H](C)C[C@@H]3C)C[C@@H]2C)CC[C@@H]([C@]2(C)CCC3(C[C@H](O)[C@@H](C)[C@@H]([C@@H](C)[C@@H](OC)[C@H](C)C(=O)O)O3)O2)O1 (some centres not stated)	MARV entry inh 0.32µM, LASV entry inh 0.56µM
O=C(C[C@H]1C(=O)N(CCc2ccccc2)C[C@@H]1Cc1ccccc1)Nc1ccc(Br)cc1	MARV entry inh inconclusive
CN(C)CCCCSC(=N)N	MARV entry inh inconclusive
CCCCn1c(C)cc2c(c1=O)[C@H]1O[C@](CCCCN3C(=O)c4ccccc4C3=O)(Cc3ccccc31)O2	none
Cc1cc2c(c(-c3cnccn3)c1)OC(CNC(=O)c1ccccc1C(F)(F)F)C2 (configuration not stated)	none
C[C@H](O)CON1C(=O)c2ccccc2C1=O	none
Cc1cc(C)nc(-c2cccc3c2OC(CNC(=O)c2ccc(Cn4nc(C)cc4C)cc2)C3)n1 (configuration not stated)	MARV entry inh inconclusive
COP(=S)(OC)Oc1ccc(S(N)(=O)=O)cc1	none
